PubChem BioAssay AID1851 (National Center for Advancing Translational Sciences (NCATS), 2009)
“And” between values parts separate entries of the source, which are not always exact repeats. Equal values may be shown once. The campaign covered roughly 16,000 compounds. About 2,600 (16%) were called active. Another 20% or so got no clear call; they are omitted. The call rests on the fitted dose curve; in most records, active means well fitted curve in the direction sought with a large enough effect; inconclusive means small, poorly fitted or top-dose-only effect, or effect the other way; inactive means no such curve, though single readings can be large or run the other way. The list is a sample of the results.

Biological target: Cytochrome P450 2D6 (Homo sapiens) (UniProt P10635)
Sequence (P10635 whole entry, looked up): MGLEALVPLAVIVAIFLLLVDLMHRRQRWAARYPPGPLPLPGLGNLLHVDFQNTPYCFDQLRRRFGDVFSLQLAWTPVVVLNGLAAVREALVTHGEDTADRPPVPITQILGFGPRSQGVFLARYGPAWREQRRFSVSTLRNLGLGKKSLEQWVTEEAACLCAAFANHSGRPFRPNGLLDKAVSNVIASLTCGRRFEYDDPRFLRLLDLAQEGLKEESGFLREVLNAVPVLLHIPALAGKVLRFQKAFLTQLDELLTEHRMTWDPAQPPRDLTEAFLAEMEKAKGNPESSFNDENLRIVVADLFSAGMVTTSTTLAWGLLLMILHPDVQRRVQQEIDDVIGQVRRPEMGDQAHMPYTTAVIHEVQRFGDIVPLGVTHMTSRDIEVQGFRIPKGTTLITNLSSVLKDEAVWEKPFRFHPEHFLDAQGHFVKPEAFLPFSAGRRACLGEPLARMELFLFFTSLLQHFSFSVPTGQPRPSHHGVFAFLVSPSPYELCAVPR
Assay: Cytochrome panel assay with activity outcomes
Conditions: recombinant CYP, pro-luciferin dealkylation, luminescence, p450-cyp2d6; series mostly up to 57.1 µM; activity, negative = inhibition: at the top concentration
On the % scale 0 is the no-effect control and ±100 the full control effect.

activity, negative = inhibition, inactive:
Cc1ccc(C2C(C(=O)c3ccco3)=C(O)C(=O)N2c2nnc(C)s2)cc1 (centres undefined) -4.53%
COCCCNC(=O)Cn1nc(-c2ccccc2OC)ccc1=O 8.82%
CC/C=C\CC[C@H](O)C1=CCCCC1=O 0.601% [at 11.4 µM]
CC(=O)[C@@]1(O)CC[C@H]2[C@H]3C[C@@H](C)C4=CC(=O)C=C[C@]4(C)[C@@]3(F)[C@@H](O)C[C@]21C -0.238% [at 25.6 µM]
CC(C)CC(=O)N[C@H](C(=O)N[C@H](C(=O)N[C@@H](CC(C)C)[C@H](O)CC(=O)N[C@@H](C)C(=O)N[C@@H](CC(C)C)[C@H](O)CC(=O)O)C(C)C)C(C)C 10.1% [at 25.6 µM]
O=C(NCCCc1ccccc1)c1cccs1 -14.8%
Cc1cc(CNC(=O)[C@H]2C[C@@H]2[C@H](NP(=O)(c2ccccc2)c2ccccc2)c2ccccc2)nn1C 0.567%
COc1ccc(/C(O)=C2/C(=O)C(=O)N(Cc3cccnc3)C2c2ccco2)cc1OC (centres undefined) -4.18%
CCC(C(=O)Nc1cccc(C(F)(F)F)c1)c1ccccc1 (centres undefined) -21.5%
N#C/C(=C\NC(=S)c1ccncc1)c1nc2ccccc2s1 -9.99% [at 11.4 µM]
CN(C)S(=O)(=O)c1cccc(NC(=O)COC(=O)c2ccc(Br)o2)c1 -18%
O=C(CCN1C(=O)/C(=C/c2cccc(Br)c2)SC1=S)NNC(=O)c1cccnc1 -8.93%
N[C@H](C(=O)O)c1ccc(O)c(C(=O)O)c1 -6.21%
CSc1nc(-c2ccc(C)cc2)nc(C(Cl)Cl)n1 -0.974%
O=C(N/N=C/c1ccncc1)c1cc2c(ccc3ccccc32)o1 -14.2%
CN1CCc2[nH]nc(-c3n[nH]c4c3CN(C)CC4)c2C1 11.7% [at 11.4 µM]
O=C(O)Cc1cccnc1 16.4% [at 11.4 µM]
O=C1CCC(c2ccccc2)(c2ccccc2)CC1 9.99% [at 11.4 µM]
COc1cc(/C=N/NC(=O)c2cccnc2)ccc1OC(=O)c1ccc2c(c1)OCO2 10.4%
Cn1ncc2c(Nc3cccc(Cl)c3)nc(Nc3cccc(Cl)c3)nc21 16.7% [at 11.4 µM]
CCCC(=O)NNC(=O)CCC(=O)NCc1ccccc1 10.5%
CCCCC[C@H](O)c1cccc(OCc2ccc3ccccc3n2)c1 -20.4%
CCCC(=O)Nc1nc2n(n1)C(c1ccccc1)CC(=O)N2 (centres undefined) 22.6%
CCOC(=O)c1c(C)n(C)c2ccc(OC)c(NS(=O)(=O)c3ccc(Cl)s3)c12 -0.0644%
Cc1ccc(OCC(=O)Nc2ccccc2N2CCOCC2)c(C)c1 -28.3%
CCOC(=O)CSc1nnc(Cc2cc(=O)[nH]c(=O)[nH]2)n1-c1cccc(OC)c1 0.419%
Cc1noc(C)c1-c1cc(NCc2cccnc2)ncn1 8.5%
Cc1nonc1NC(=O)N1CCCC1 6.35%
C[C@@]12C(=O)OC(=O)[C@@]1(C)[C@@H]1CC[C@@H]2O1 2.37%
NN(CC(=O)O)CC(=O)O -0.968% [at 11.4 µM]
Cn1c(=O)c(CCc2ccccc2)nc2cncnc21 -15%
CCOc1ccc(CC(=O)Nc2sc(Cc3ccccc3)c(C)c2C(N)=O)cc1OCC -3.45%
CCOC(=O)c1nn(-c2ccccc2)c(-c2ccccc2)c1C(=O)c1ccccc1 -17.8%
CCC(=O)NCCNC(=O)c1c(SC)nsc1SC -20.3%
CC1=CC(=C2C(=O)c3ccccc3C2=O)C=C(C)N1Cc1ccco1 17.1%
CO[C@]1(NC(=O)C2SC(=C(C(N)=O)C(=O)O)S2)C(=O)N2C(C(=O)O)=C(CSc3nnnn3C)CS[C@H]21 (some centres undefined) 1.2% [at 25.6 µM]
CCn1cc(C(=O)O)c(=O)c2cc(F)c(N3CCNCC3)nc21 6.39% [at 25.6 µM]
O=C1C[C@@H](O)[C@@H](O)[C@H]2[C@@H]3C(=O)N(Cc4ccc5c(c4)OCO5)C(=O)[C@@H]3CC[C@H]12 14% [at 11.4 µM] and -16.6% [at 11.4 µM]
Cc1cnc(CNc2ncncc2-c2ccc(C(=O)N(C)C)cc2)cn1 2.19%
O=C1[C@H]2O[C@@H]2[C@@H](O)[C@H]2[C@H]1CCn1c(=O)n(Cc3cc4c(cc3Cl)OCO4)c(=O)n12 -11.5% [at 11.4 µM]
Cn1c(COc2nnc(-c3ccc(Cl)cc3)c3ccccc23)nc2ccccc21 -36.4%
COc1ccc(N2CCN(C(=S)Nc3cc(C)cc(C)c3)CC2)cc1 -6.18%
CCOC(=O)c1c(C)nc2sc3c(=O)n(-c4ccc(C)cc4)cnc3c2c1-c1ccc(OC)cc1 -2.22%
CC(=O)N[C@@H]1CONC1=O 18.4% [at 11.4 µM]
COCn1c2ccccc2c2nnc(C(C)=O)nc21 -15.8% [at 11.4 µM] and -6.91% [at 11.4 µM]
COC(=O)c1nn(-c2ccccc2)c(=O)cc1Oc1ccccc1 -9.53%
CCC(CC)C(=O)Nc1c2cnn(-c3ccccc3)c2nc(=O)n1-c1ccccc1 -3.81%
Cc1cc(Cl)nc2ccc(Cc3ccc4nc(Cl)cc(C)c4c3)cc12 -2.9% [at 11.4 µM]

AC50, active:
Cc1cc2ccccn2c1C(=O)c1ccc(Cl)cc1 17.8 µM
O=C1C(Cl)=C(Nc2ccc(S(=O)(=O)Nc3ccccn3)cc2)C(=O)c2ccccc21 3.16 µM
c1csc(CNc2ncncc2-c2ccc3c(c2)OCO3)c1 10 µM
Cc1ccc(-c2nn(-c3ccccc3)cc2CSC(=N)N)cc1 0.251 µM
CCCc1cc(C(=O)Cc2nc3ccccc3s2)c(O)cc1O 1.41 µM
CCOc1ccc(NC(=S)N(Cc2ccc(Cl)cc2)Cc2ccco2)cc1 7.94 µM
O=C(C[n+]1cccc(NC(=O)c2ccccc2)c1)c1ccc(NC(=O)c2ccccc2)cc1 14.1 µM
FC(F)(F)c1ccccc1-c1nccc(NCc2cccs2)n1 25.1 µM
O=C(CCCN1CCC(O)(c2ccc(Br)cc2)CC1)c1ccc(F)cc1 3.98 µM
Cc1ccc(C)n1CCN1CCN(CC(=O)Nc2cc(C(F)(F)F)ccc2Cl)CC1 11.2 µM

AC50, inactive:
CCCC(=O)N1CCN(c2ccc(NC(=O)c3ccc(OCC)c([N+](=O)[O-])c3)cc2)CC1
